16 compounds from PubChem BioAssay (NCATS) can be followed below.

Results filed as inconclusive are left out. A number with no mark means an inactive call. The source made the active and inactive calls. Calls come from the whole dose curve; as a rule, active = well fitted inhibition curve with a large enough effect; inconclusive = small, poorly fitted or top-dose-only effect; inactive = flat fitted curve, though single readings scatter.

A short description of test [1]: qHTS profiling for inhibitors of Plasmodium falciparum proliferation (AID 504749).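 For activity, negative = inhibition: 0% = DMSO vehicle and full inhibition = artemisinin control.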 Note: nearly all actives have a fitted effect of over 60% in size. Particulars: P. falciparum in erythrocytes, SYBR Green DNA, 72 h. In a few lines:
(§1)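 Parasite proliferation within erythrocytes, 72 h exposure. Endpoint: SYBR Green I fluorescence after overnight lysis at room temperature. Controls: 0.29 uM artemisinin, DMSO.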
(qHTS replaces the single test concentration by a dilution series.)

The test system of test [2] is 3D7. The test is described as above. The conditions noted are these: P. falciparum in erythrocytes, SYBR Green DNA, 72 h; series mostly up to 28.7 µM. The method in brief: as §1
Test [3] concerns 7G8. The description is as above. Particulars: P. falciparum in erythrocytes, SYBR Green DNA, 72 h; series mostly up to 28.7 µM. The method in brief:
as §1

The subject of test [4] is AA1029. The description is as above. Particulars: P. falciparum in erythrocytes, SYBR Green DNA, 72 h; series mostly up to 28.7 µM. The method in brief:
as §1

In test [5] the test system is AS120. The test is described as above. The conditions noted are these: P. falciparum in erythrocytes, SYBR Green DNA, 72 h; series mostly up to 28.7 µM. In a few lines: as §1
Test [6] relates to ATS189. The test is described as above. Particulars: P. falciparum in erythrocytes, SYBR Green DNA, 72 h; series mostly up to 28.7 µM. In a few lines: as §1
Test [7] has as its system ATS95. The test is described as above. The conditions noted are these: P. falciparum in erythrocytes, SYBR Green DNA, 72 h; series mostly up to 28.7 µM. The method in brief:
as §1

The subject of test [8] is C2A. The description is as above. Particulars: P. falciparum in erythrocytes, SYBR Green DNA, 72 h; series mostly up to 28.7 µM. The method in brief: as §1
In test [9] the test system is CP185. Described as above. Particulars: P. falciparum in erythrocytes, SYBR Green DNA, 72 h; series mostly up to 28.7 µM. In a few lines: as §1
The subject of test [10] is CP191. The description is as above. The conditions noted are these: P. falciparum in erythrocytes, SYBR Green DNA, 72 h; series mostly up to 28.7 µM. The method in brief: as §1
Setting [11] is: at 28.7 µM (top of the series), parasite line A.
The mark [12] stands for this setting: at 28.7 µM (top of the series), parasite line B.
The mark [13] stands for this setting: at 12.8 µM (top of the series), parasite line A.
Setting [14] is: at 12.8 µM (top of the series), parasite line B.
Potency is the fitted concentration of half-maximal effect.

For the compound `OCCN1CCN(CCCN2c3ccccc3Sc3ccc(C(F)(F)F)cc32)CC1`, the Potency is 7.08 µM (active) in [1] (parasite line A); 10 µM (active) in test [1] (parasite line B); 7.08 µM (active) in test [2]; 3.16 µM (active) in [3]; 12.6 µM (active) in [4]; 10 µM (active) in test [5]. In addition, the Potency is 8.91 µM (active) in [6]; 11.2 µM (active) in [7]; 12.6 µM (active) in [8]; 11.2 µM (active) in test [9]; 7.94 µM (active) in test [10].

`CCC1(c2ccccc2)C(=O)NCNC1=O`: the values for the activity, negative = inhibition in test [1] (setting [11]) and in [1] (setting [12]) were 6.87% and 11.7%, respectively. Moreover, the Potency entry in test [2], in [3], in test [4], in test [5], in test [6] and in [7] was “inactive” throughout. For the same compound, the Potency entry in [8], in test [9] and in test [10] was “inactive” each time.

Turning to `CN1C(C(=O)Nc2ccccn2)=C(O)c2ccccc2S1(=O)=O`, the activity, negative = inhibition is -3.72% in [1] (setting [13]) and -0.0614% in [1] (setting [14]). The Potency entry in test [2], in [3], in test [4], in test [5], in [6] and in test [7] was “inactive” throughout. Besides, the Potency result in test [8], in test [9] and in [10] was “inactive” each time.

Consider `CC(C)(C)C(=O)Oc1ccc(S(=O)(=O)Nc2ccccc2C(=O)NCC(=O)O)cc1`, for which the activity, negative = inhibition in [1] (setting [11]) is -0.829%; in test [1] (setting [12]), 7.95%. The Potency result in [2], in test [3], in test [4], in test [5], in [6] and in test [7] was “inactive” each time. The Potency result in [8], in test [9] and in test [10] was “inactive” each time.

As to `Nc1nnc(-c2cccc(Cl)c2Cl)c(N)n1`, the activity, negative = inhibition in test [1] (setting [11]) was -17%; in test [1] (setting [12]) it was -20%. Besides, the Potency entry in test [2], in test [3], in [4], in [5], in test [6] and in test [7] was “inactive” in each case. Also, the Potency result in test [8], in test [9] and in [10] was “inactive” throughout.

With `N[C@@H](Cc1c[nH]c2ccc(O)cc12)C(=O)O`, the activity, negative = inhibition is 15.9% in test [1] (setting [11]) and 15.8% in [1] (setting [12]). In addition, the Potency entry in test [2], in [3], in test [4], in [5], in test [6] and in test [7] was “inactive” each time. Also, the Potency result in [8], in [9] and in test [10] was “inactive” each time.

As to `COc1ccccc1N1CCN(CC(O)COc2cccc3ccccc23)CC1` (stereo unspecified), the activity, negative = inhibition was -3.66% in test [1] (setting [11]) and -18.8% in test [1] (setting [12]). The Potency entry in [2], in test [4], in [5], in test [6], in test [7] and in test [8] was “inactive” each time. The Potency result in test [9] and in test [10] was “inactive” in each case. Moreover, the Potency in [3] is 11.2 µM (active).

As to `O=c1c(-c2ccc(O)cc2)coc2cc(O)cc(O)c12`, the activity, negative = inhibition in test [1] (setting [11]) is -2.63%; in test [1] (setting [12]), -14.6%. The Potency result in [2], in [3], in test [4], in [5], in test [6] and in test [7] was “inactive” in each case. Also, the Potency result in [8], in [9] and in test [10] was “inactive” throughout.

Take `CS(=O)(=O)CCNCc1ccc(-c2ccc3ncnc(Nc4ccc(OCc5cccc(F)c5)c(Cl)c4)c3c2)o1`: the values for the activity, negative = inhibition in test [1] (setting [11]) and in [1] (setting [12]) were 6.38% and -5.13%, respectively. In addition, the Potency entry in test [2], in test [3], in test [4], in test [5], in test [6] and in test [7] was “inactive” throughout. For the same compound, the Potency entry in [8], in [9] and in [10] was “inactive” throughout.

For `COc1ccccc1OCC(O)CN1CCN(CC(=O)Nc2c(C)cccc2C)CC1` (stereo unspecified), the activity, negative = inhibition was 2.52% in test [1] (setting [11]) and -6.5% in [1] (setting [12]). The Potency entry in [2], in test [3], in [4], in test [5], in test [6] and in test [7] was “inactive” throughout. Moreover, the Potency result in [8], in test [9] and in test [10] was “inactive” in each case.

On to `COc1cc2c(c(OC)c1OC)-c1ccc(OC)c(=O)cc1[C@@H](NC(C)=O)CC2`, for which the activity, negative = inhibition in test [1] (setting [11]) was -2.78%; in [1] (setting [12]), 6.74%. Further, the Potency entry in test [2], in [3], in test [4], in test [5], in test [6] and in test [7] was “inactive” throughout. Besides, the Potency result in test [8], in test [9] and in [10] was “inactive” each time.

For the compound `CCOC(=O)C(C)(C)Oc1ccc(Cl)cc1`, the activity, negative = inhibition is 5.66% in test [1] (setting [11]) and 12.1% in test [1] (setting [12]). In addition, the Potency result in test [2], in [3], in test [4], in [5], in test [6] and in test [7] was “inactive” each time. Further, the Potency result in test [8], in test [9] and in test [10] was “inactive” throughout.

With `CCCNCC(O)COc1ccccc1C(=O)CCc1ccccc1` (stereo unspecified), the Potency was 1 µM (active) in test [1] (parasite line A); 0.355 µM (active) in test [1] (parasite line B); 2 µM (active) in [2]; 0.251 µM (active) in test [3]; 0.631 µM (active) in [4]; 0.316 µM (active) in test [5]. For the same compound, the Potency is 0.891 µM (active) in test [6]; 0.631 µM (active) in [7]; 1.78 µM (active) in test [8]; 1.26 µM (active) in test [9]; 1.26 µM (active) in test [10].

As to `Nc1nc2c(ncn2COC(CO)CO)c(=O)[nH]1`, the activity, negative = inhibition in test [1] (setting [13]) is -0.332%; in [1] (setting [14]) it was 8.95%. Also, the Potency result in [2], in test [3], in [4], in test [5], in test [6] and in test [7] was “inactive” in each case. Moreover, the Potency entry in test [8], in [9] and in test [10] was “inactive” throughout.

Regarding `Cc1cn([C@H]2C=C[C@@H](CO)O2)c(=O)[nH]c1=O`, the activity, negative = inhibition in test [1] (setting [11]) was 2.38%; in test [1] (setting [12]), -3.42%. For the same compound, the Potency result in [2], in test [3], in test [4], in test [5], in test [6] and in [7] was “inactive” throughout. For the same compound, the Potency entry in [8], in test [9] and in [10] was “inactive” throughout.

Take `Cc1cn([C@H]2C[C@H](N=[N+]=[N-])[C@@H](CO)O2)c(=O)[nH]c1=O`: the activity, negative = inhibition in test [1] (setting [11]) is -7.84%; in [1] (setting [12]), 9.23%. Also, the Potency entry in test [2], in test [3], in [4], in test [5], in test [6] and in [7] was “inactive” in each case. Moreover, the Potency result in [8], in [9] and in test [10] was “inactive” in each case.
